This is a sample that favours compounds with a hit; in the whole collection about 17% have one here.
TGFb inhibitor: inhibitors of TGF-b signaling; HepG2 CAGA-GFP TGF-b/SMAD3 reporter, GFP fluorescence, 18 h; TGF-beta stimulated, 500 pg/mL final; Potency, µM (top dose mostly 46.1 µM), usual class: inhibitors; actives 1.2% (n = 410,000); note: nearly all actives have a fitted effect of over 65% in size
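TGF-beta reporter screen: HEPG2 CAGA-GFP, 1% FBS, 500 pg/mL TGF-beta final, 18 h; per-cell GFP summed per well; curves fitted and categorized by class.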
TDP1 cell noCPT: qHTS for Inhibitors of human tyrosyl-DNA phosphodiesterase 1 (TDP1): qHTS in cells in absence of CPT. DT40 Tdp1-/- hTDP1 cells, no CPT, ATP luminescence, 48 h. Potency, µM (top dose mostly 46.2 µM), usual class: inhibitors. actives 15% (n = 420,000); note: nearly all actives have a fitted effect of over 55% in size
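Cells were dispensed at 400 per well, compounds added by pin tool, plates incubated ≥48 hr at 37 °C, then CellTiter-Glo added for 30 min at room temperature before luminescence reading. Line: DT40 Tdp1-/- complemented with hTDP1; camptothecin omitted.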
HT1080 IDH1KD tx: kills HT-1080 cells with IDH1 knockdown. HT-1080 IDH1 knockdown viability, ATP luminescence, 48 h. Potency, µM (series often up to 46.1 µM), most hits filed as cytotoxic. actives 2% (n = 360,000)
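Viability of IDH1-knockdown HT-1080 fibrosarcoma cells was assessed by CellTiter-Glo after 48 h at 37 °C with titrated compound; concentration-effect curves were classified by fit quality and response size.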
TDP1 cell CPT: DT40-hTDP1 cell growth loss with CPT; chicken DT40 Tdp1-/-;hTDP1 cells + 20 nM CPT, ATP luminescence, 48 h; actives 12% (n = 420,000); Potency, µM (doses to about 46.2 µM), usual class: inhibitors; AID 686979; note: nearly all actives have a fitted effect of over 55% in size
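Cell growth measured by CellTiter-Glo luminescence after a minimum 48 h, 37 C compound exposure with 20 nM CPT in Tdp1-knockout DT40 cells stably expressing hTDP1, seeded 400/well; qHTS titration format.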
HT1080-NT tox: kills 2HG-producing HT-1080-NT fibrosarcoma cells | HT-1080-NT fibrosarcoma viability, CellTiter-Glo ATP luminescence, 48 h | Potency, µM (top dose mostly 46.1 µM), hits mostly cytotoxic | actives 1.6% (n = 360,000);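 note: NT is the 2HG producing partner of a matched IDH1 knockdown line; nearly all actives have a fitted effect of over 55% in size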
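HT-1080-NT; 750 cells/well; 5% FBS RPMI; 48 h compound, 37 degrees C; CellTiter-Glo luminescence; curve fitting and curve-class assignment.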
HepG2 tox: counter-screen for TGF-b inhibitors: cytotoxicity in HepG2 cells. HepG2 CAGA-GFP viability, ATP luminescence, 18 h. Potency, µM (top dose mostly 46.1 µM), usual class: cytotoxic. actives 0.76% (n = 410,000)
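HepG2 CAGA-GFP cells (1000/well, DMEM with 1% FBS) received compound, then TGF-beta at 500 pg/mL final, and were incubated 18 hours at 37 degrees C. Viability was read by CellTiter-Glo luminescence. Media-only wells were set as complete cell-killing and DMSO as no toxicity.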
A number is an active result; – = inactive; ? = inconclusive; · = not tested or not shown. Calls come from the whole dose curve; as a rule, active = well fitted curve in the direction sought with a large enough effect; inconclusive = small, poorly fitted or top-dose-only effect, or another doubt; inactive = no such curve, though single readings can be large; an effect the other way counts as inactive or inconclusive.

SMILES | TGFb inhibitor | TDP1 cell noCPT | HT1080 IDH1KD tx | TDP1 cell CPT | HT1080-NT tox | HepG2 tox
C=CCn1c(SC/C=C/c2ccccc2)nnc1-c1sc(N)nc1C | – | 15µM | – | ? | – | –
O=C(Cc1ccc(F)cc1)Nc1nc(-c2ccc(F)c(F)c2)cs1 | ? | ? | – | 8.2µM | – | –
CCN(C)C1CN(Cc2cn(Cc3cc(C)cc(C)c3)nn2)S(=O)(=O)C1 (stereo unspecified) | · | – | – | – | – | ·
COc1ccc(Cn2ccc3nc(C)c(C(=O)N4CCN(c5ccccc5F)CC4)cc3c2=O)cc1 | – | 18µM | · | 23µM | · | –
COC(=O)C1CCN(C(=O)CSc2nnc(-c3ccccc3)o2)CC1 | – | – | – | – | – | –
O=[N+]([O-])c1ccc2oc(C(O)c3cccc(Cl)c3)cc2c1 (stereo unspecified) | ? | 12µM | – | ? | – | –
O=C(Cc1ccc(NC(=O)C2CCCN(C(=O)CCc3ccccc3)C2)cc1)Nc1cccc(C(=O)N2CCCCC2)c1 (stereo unspecified) | ? | ? | – | ? | – | –
CCOc1ccc(NC(=O)CN(C)C(=O)c2cc(-c3ccc(OC)cc3)nc3ccccc23)cc1OCC | – | 15µM | – | ? | – | –
COCCOC(=O)c1[nH]c2c(c1C)C(=O)CC(c1cc(OC)ccc1OC)C2 (stereo unspecified) | – | 2.6µM | 12µM | 2.9µM | 12µM | –
Cc1cc(N2CCOCC2)nc2ccc(NC(=O)CCC(=O)N3CCN(c4cccc(C(F)(F)F)c4)CC3)cc12 | ? | 2.1µM | ? | 4.1µM | 23µM | –
Cc1[nH]n(-c2ccc(Cl)cc2)c(=O)c1/C=N/c1nnc(-c2ccccc2)s1 | – | 16µM | – | ? | – | –
CCOC(=O)c1cc(-c2ccccc2)sc1NC(=O)CN1C(=O)c2ccccc2C1=O | – | – | – | – | – | –
Cc1ccc(OCC(=O)Nc2cccc(S(=O)(=O)N3CCCC3)c2)cc1C | – | ? | – | – | – | –
Cc1coc2cc3oc(=O)c(CCC(=O)NCc4ccccc4Cl)c(C)c3cc12 | – | – | · | – | · | –
COc1ccc(C(CNC(=O)c2cccc(S(=O)(=O)NCc3ccccc3)c2)N2CCOCC2)cc1 (stereo unspecified) | – | 21µM | – | ? | – | –
COc1ccc(Cn2ccnc2SCC(=O)Nc2ccccc2OC)cc1 | – | ? | – | ? | – | –
O=C(COc1ccc2ccccc2c1)Nc1ccc(Br)cc1C(=O)O | – | – | – | – | – | –
CCN(Cc1ccccc1)C(=O)c1cccc(S(=O)(=O)N2CCN(c3ccc(F)cc3)CC2)c1 | ? | 16µM | – | 18µM | – | –
Nc1ccc(C(=O)Nc2ccccc2C(=O)O)cc1 | – | – | – | – | – | –
CCn1c(SCC(=O)Nc2ncc(C(F)(F)F)cc2Cl)nnc1-c1ccccc1 | – | – | – | – | – | –
Cc1cc(C)c2cc(C#N)c(NCCNC(=O)c3ccccn3)nc2c1 | · | – | ? | – | ? | ·
COc1ccc(C(C)(O)c2nc(-c3ccc(S(C)(=O)=O)cc3)cs2)cc1 (stereo unspecified) | – | 23µM | – | ? | – | –
COc1ccc(C(=O)N2CCC[C@@]3(CCN(Cc4ccccc4OC)C3)C2)cc1 | · | ? | · | – | · | ·
CN(C)c1ccc(NC(=O)CCSc2nc(-c3ccco3)cc(C(F)(F)F)n2)cc1 | – | 18µM | · | ? | · | –
CSc1c(-c2ccccn2)c(N)nn1C(=O)C1CCC1 | – | ? | – | ? | – | –
SMILES | TGFb inhibitor | TDP1 cell noCPT | HT1080 IDH1KD tx | TDP1 cell CPT | HT1080-NT tox | HepG2 tox
CCOc1ccccc1N1CC(C(=O)NNC(=O)c2cc(OC)c(OC)c(OC)c2)CC1=O (stereo unspecified) | – | 3.7µM | – | – | – | –
CCCn1c(NC(=O)c2cccc(C)c2C)nc2ccccc21 | ? | 14.6µM | ? | 13µM | ? | –
COc1ccc(C(=O)Nc2ccc(Cl)c(S(=O)(=O)Nc3ccccc3OC)c2)cc1 | ? | ? | ? | ? | – | –
COc1cccc(-c2nc3n(n2)C(c2cccs2)C(C(=O)Nc2cccnc2)=C(C)N3)c1 (stereo unspecified) | – | ? | – | 15µM | – | –
OC[C@H]1O[C@@H](n2cnc3c(Nc4ccccc4)ncnc32)[C@H](O)[C@@H]1O | – | – | – | – | – | –
CC(C)(c1ccccc1)c1ccc(OCCCN2CCNCC2)cc1 | – | 7.3µM | 21µM | 5.8µM | – | 22µM
O=C(Nc1cccc(S(=O)(=O)N2CCCC2)c1)c1ccc(Cl)nc1 | – | 5.8µM | 6.5µM | 4.6µM | ? | –
c1ccc(CNc2cc(-c3ccoc3)ncn2)cc1 | · | – | · | – | · | ·
CCOC(=O)c1ccc(CN(Cc2ccc(OC)cc2)S(=O)(=O)c2cccc(C(F)(F)F)c2)cc1 | – | – | · | – | · | –
COc1ccc(Cl)cc1NC(=O)CN(C)C(=O)c1ccc(-n2cncn2)cc1 | – | – | – | – | – | –
Cc1nc2c(sc3nc4c(cc32)COC(C)(C)C4)c(=O)n1CC(=O)NCc1ccco1 | – | 4.11µM | ? | 3.26µM | 7.08µM | –

Screens as filed in PubChem BioAssay.
